The record followed here is PubChem BioAssay (NCATS).

Assay [1] concerns the target Cytochrome P450 3A4 (Homo sapiens) (UniProt P08684). The assay can be described thus: qHTS Assay for Inhibitors and Substrates of Cytochrome P450 3A4 (AID 884). Note: nearly all actives have a fitted effect of over 50% in size. Note: potency is the fitted concentration of half-maximal effect. In outline: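 20 nM human CYP3A4 with 25 uM Luciferin-PPXE (at KM) in 200 mM KPO4, preincubated 10 min with compound; NADPH regeneration started a 60 min RT reaction. Luciferin detected by luminescence, normalized to 57 uM ketoconazole as full inhibition.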

The nature of assay [2]: MultiTox-Fluor Cytotoxicity Assay - LYMP1-001 - Live Cells (AID 947).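 Note: 0% = DMSO only and full inhibition = tetraoctylammonium bromide control.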
Assay [3] in a line: Cell Viability - LYMP2-004 (AID 966).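 Note: cells exposed to compound for 24 h; plate controls were DMSO only for no effect and tetraoctylammonium bromide control for full effect; nearly all actives have a fitted effect of over 65% in size.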 In outline: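 Cells seeded 2500/well, rested 5 hr at 37 C, dosed across a concentration series, incubated 24 hr at 37 C, then CellTiter-Glo added for 30 min at room temperature and luminescence read. Hill fitting gave AC50.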
A short description of assay [4]: Cell Viability - LYMP1-002 - Assay at 24 hr (AID 993). Note: % is set by controls: 0 for no effect and ±100 for the full control effect. In outline: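 Cells plated 2500/well, 5 hr 37 C; compounds added, 24 hr 37 C; CellTiter-Glo added, 30 min RT; luminescence read. Tetraoctylammonium bromide positive control. Hill-equation AC50.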
For assay [5], the target named is Peroxisome proliferator-activated receptor gamma (Homo sapiens) (UniProt P37231). Briefly: qHTS assay for small molecule agonists of peroxisome proliferator-activated receptor gamma signaling (AID 588536; active = well fitted curve in the direction sought with a large enough effect in the signal ratio, with a control signal flat, not every such curve was filed as active; the % refers to the signal ratio;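 note: 0% = DMSO basal wells and 100% = rosiglitazone at 2 µM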). In outline:
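Test agents, titrated, stimulated HEK293 UAS-bla cells overnight (16 h, 37 C). Substrate CCF4 was then added for two hours at room temperature before fluorescence reading.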

A short description of assay [6]: qHTS assay for small molecule agonists of retinoid X receptor alpha signaling (AID 588544; calls by dose curve;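 for activation: 0% = DMSO basal wells and 100% = reference agonist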). Particulars: HEK293T RXRa-UAS-bla, beta-lactamase reporter, 18 h; 530 nm emission.
The target of assay [7] is Retinoic acid receptor RXR-alpha (Homo sapiens) (UniProt P19793). Described as above.
Sequence of Retinoic acid receptor RXR-alpha (Homo sapiens) (P19793 whole entry, looked up): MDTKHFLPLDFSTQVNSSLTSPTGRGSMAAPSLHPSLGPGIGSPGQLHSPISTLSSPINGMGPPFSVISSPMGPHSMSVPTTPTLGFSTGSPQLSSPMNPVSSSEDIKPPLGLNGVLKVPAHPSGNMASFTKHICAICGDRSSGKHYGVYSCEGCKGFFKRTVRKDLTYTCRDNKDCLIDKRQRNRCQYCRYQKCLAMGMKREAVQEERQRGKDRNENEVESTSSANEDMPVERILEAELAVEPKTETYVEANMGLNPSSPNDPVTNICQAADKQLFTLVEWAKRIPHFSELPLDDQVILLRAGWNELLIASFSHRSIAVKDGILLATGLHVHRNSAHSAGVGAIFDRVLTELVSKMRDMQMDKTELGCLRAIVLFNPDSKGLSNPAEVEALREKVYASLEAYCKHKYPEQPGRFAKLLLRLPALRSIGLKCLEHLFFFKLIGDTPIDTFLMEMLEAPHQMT
The target in assay [8] is Thyroid hormone receptor beta (Homo sapiens) (UniProt P10828). The assay can be described thus: qHTS assay for small molecule agonists of thyroid hormone receptor beta signaling (AID 588545; calls by dose curve). In outline: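 In this cell-based screen, titrated compounds act on HEK 293 cells held in medium with 2% charcoal/dextran FBS, NEAA and pyruvate for 18 hrs at 37 C. Responses are expressed relative to T3 (10 nM) as 100% and basal DMSO as 0%.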
Sequence of Thyroid hormone receptor beta (Homo sapiens) (P10828 whole entry, looked up): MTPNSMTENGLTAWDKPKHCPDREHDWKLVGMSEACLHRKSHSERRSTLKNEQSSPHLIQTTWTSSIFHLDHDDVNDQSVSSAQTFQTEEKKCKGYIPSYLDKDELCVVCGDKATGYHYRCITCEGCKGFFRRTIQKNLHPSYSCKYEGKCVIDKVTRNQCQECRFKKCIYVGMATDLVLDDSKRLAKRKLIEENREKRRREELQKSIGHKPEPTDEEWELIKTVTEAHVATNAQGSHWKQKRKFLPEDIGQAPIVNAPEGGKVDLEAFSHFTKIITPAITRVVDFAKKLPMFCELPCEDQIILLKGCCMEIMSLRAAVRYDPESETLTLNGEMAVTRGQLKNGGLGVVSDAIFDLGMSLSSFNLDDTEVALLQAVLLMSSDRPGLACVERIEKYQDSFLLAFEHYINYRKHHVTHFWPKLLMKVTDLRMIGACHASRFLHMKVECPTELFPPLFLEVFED

The target is the same in assay [9]. Briefly: qHTS assay for small molecule antagonists of thyroid hormone receptor beta signaling (AID 588547; active = well fitted inhibition curve with a large enough effect in the signal ratio, with a control signal flat, not every such curve was filed as active; the % refers to the signal ratio;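 note: cells stimulated with 0.4 nM T3 agonist during compound exposure; series mostly up to about 77 µM; % is set by controls: 0 for no effect and ±100 for the full control effect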). Particulars: TR-UAS-bla HEK293, beta-lactamase ratio, antagonist mode, 18 h. In outline: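 TR-UAS-bla GripTite HEK293 cells in 2% charcoal/dextran FBS medium were preincubated 4 h at 37 C, given compound (0.59 nM to 92 uM) plus 0.4 nM T3 (final) for 18 h, then CCF4 for 2 h at RT; Hill fit gave IC50.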

The target in assay [10] is Voltage-gated inwardly rectifying potassium channel KCNH2 (Homo sapiens) (UniProt Q12809). Briefly: qHTS Assay for Small Molecule Inhibitors of the Human hERG Channel Activity (AID 588834).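 Note: top concentration of the series differs between compounds; % is set by controls: 0 for no effect and ±100 for the full control effect; lower thallium flux fluorescence means stronger hERG block; nearly all actives have a fitted effect of over 50% in size.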 In outline: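 Measured: FluxOR fluorescence after thallium stimulation in U2OS cells transduced with hERG by baculovirus. Compounds pre-incubated around 10 min; medium Opti-MEM with 2% FCS. AC50 from Hill equation.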
Sequence of Voltage-gated inwardly rectifying potassium channel KCNH2 (Homo sapiens) (Q12809 whole entry, looked up): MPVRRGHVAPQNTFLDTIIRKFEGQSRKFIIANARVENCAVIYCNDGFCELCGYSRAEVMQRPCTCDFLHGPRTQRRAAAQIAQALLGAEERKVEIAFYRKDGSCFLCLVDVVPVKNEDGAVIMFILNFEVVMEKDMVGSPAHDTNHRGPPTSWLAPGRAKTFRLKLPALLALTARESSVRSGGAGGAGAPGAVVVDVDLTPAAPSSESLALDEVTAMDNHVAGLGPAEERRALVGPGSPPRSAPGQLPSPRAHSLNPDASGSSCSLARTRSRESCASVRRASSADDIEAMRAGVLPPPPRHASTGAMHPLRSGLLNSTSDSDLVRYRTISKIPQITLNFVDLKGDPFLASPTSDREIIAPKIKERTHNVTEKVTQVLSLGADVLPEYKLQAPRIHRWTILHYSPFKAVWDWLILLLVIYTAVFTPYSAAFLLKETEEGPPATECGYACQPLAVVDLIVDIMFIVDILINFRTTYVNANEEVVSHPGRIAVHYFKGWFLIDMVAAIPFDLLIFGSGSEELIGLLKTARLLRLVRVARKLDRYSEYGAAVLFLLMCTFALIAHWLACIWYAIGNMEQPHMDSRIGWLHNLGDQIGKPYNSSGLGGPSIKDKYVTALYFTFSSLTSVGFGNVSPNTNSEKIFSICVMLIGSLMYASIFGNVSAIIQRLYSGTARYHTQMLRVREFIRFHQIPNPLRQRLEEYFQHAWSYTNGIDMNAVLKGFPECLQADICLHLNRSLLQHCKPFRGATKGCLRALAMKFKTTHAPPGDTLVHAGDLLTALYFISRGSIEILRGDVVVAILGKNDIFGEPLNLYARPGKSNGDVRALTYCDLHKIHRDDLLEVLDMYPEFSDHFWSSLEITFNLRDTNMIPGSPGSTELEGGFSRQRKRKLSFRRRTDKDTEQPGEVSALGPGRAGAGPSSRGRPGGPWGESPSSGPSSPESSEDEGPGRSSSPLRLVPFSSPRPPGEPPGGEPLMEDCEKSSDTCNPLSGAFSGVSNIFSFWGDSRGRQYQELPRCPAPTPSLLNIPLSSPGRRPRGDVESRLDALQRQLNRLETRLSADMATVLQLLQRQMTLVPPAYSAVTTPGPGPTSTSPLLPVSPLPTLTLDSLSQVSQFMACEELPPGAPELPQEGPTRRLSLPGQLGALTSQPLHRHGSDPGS

A short description of assay [11]: qHTS assay for small molecule activators of the p53 signaling pathway (AID 651743; active = well fitted activation curve with a large enough effect in the signal ratio, not every such curve was filed as active; the % refers to the signal ratio; note: potency is the fitted concentration of half-maximal effect; for activation: series mostly up to about 92 µM; % of control where 0% means no effect). Particulars: HCT-116 p53RE-bla, beta-lactamase FRET ratio, 16 h; activation: stronger effect = higher value. In outline:
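Cell-based beta-lactamase reporter (p53 response elements, HCT-116 background). After a 5-hour preincubation, cells received compound for 16 hours at 37 C; substrate development ran 2 hours at room temperature.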

A short description of assay [12]: qHTS assay for small molecule disruptors of the mitochondrial membrane potential - 1 hr assay (AID 651754; calls by dose curve; note: % is set by controls: 0 for no effect and ±100 for the full control effect; nearly all actives have a fitted effect of over 35% in size). In outline: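 HepG2, 2,000 cells/well, overnight attachment; cpd or DMSO 1 hr, 37C/5% CO2; Mito-MPS dye 30 min, 37C; fluorescence monomer (490/535) and aggregate (540/590).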
A short description of assay [13]: qHTS assay for small molecule disruptors of the mitochondrial membrane potential - 5 hr assay (AID 651755; calls by dose curve; note: % is set by controls: 0 for no effect and ±100 for the full control effect; nearly all actives have a fitted effect of over 40% in size). In outline:
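HepG2 cells, attached overnight at 37C, were exposed to compound or DMSO for 5 hr at 37C, 5% CO2. Mito-MPS dye was then added for 30 min, and fluorescence read at 490/535 nm (monomers) and 540/590 nm (aggregates).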

Assay [14] deals with Tumor necrosis factor (Homo sapiens) (UniProt P01375). Briefly: qHTS assay to identify small molecules that stimulate Tumor Necrosis Factor-alpha (TNF-alpha) secretion (AID 651757; active = well fitted curve in the direction sought with a large enough effect in the signal ratio; the % refers to the signal ratio; note: 0% is about no effect). In outline: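 Read-out is HTRF, a TR-FRET sandwich of cryptate- and XL665-labeled anti-TNF-alpha antibodies detecting cytokine secreted by THP-1 cells. Cells had been incubated with test compounds at 37 C for 17 hrs beforehand.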
Sequence of Tumor necrosis factor (Homo sapiens) (P01375 whole entry, looked up): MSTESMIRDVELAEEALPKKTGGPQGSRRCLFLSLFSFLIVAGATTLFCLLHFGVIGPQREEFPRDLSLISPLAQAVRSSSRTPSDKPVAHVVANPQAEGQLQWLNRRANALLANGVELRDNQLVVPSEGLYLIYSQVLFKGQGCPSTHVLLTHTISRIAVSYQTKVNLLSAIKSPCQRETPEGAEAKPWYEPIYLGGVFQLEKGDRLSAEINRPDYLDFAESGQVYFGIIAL

Assay [15] in a line: qHTS assay for environmental chemicals that activate the Aryl hydrocarbon Receptor (AhR) signaling pathway (AID 651777). Note: % of control where 0% means no effect; nearly all actives have a fitted effect of over 15% in size. Particulars: 1A2-DRE human hepatoma cells, luciferase, 24 h; activation: stronger effect = higher value. In outline:
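Concentration–response screening used 1,200 1A2-DRE cells per well, 24 hr compound exposure (37 C, 5% CO2), and One-Glo luminescence as the AhR-driven CYP1A2 reporter signal.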

The nature of assay [16]: qHTS assay for small molecule agonists of the antioxidant response element (ARE) signaling pathway measured by Nrf2-dependant transcriptional activity (AID 720636; active = well fitted curve in the direction sought with a large enough effect in the repeat runs; an effect the other way counts as inactive or inconclusive;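 note: HepG2 cells with an ARE-driven luciferase reporter; % of control where 0% means no effect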). In outline:
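Attachment 6 hr at 37 C, then compound versus DMSO vehicle for 16 hr in ARE-luc HepG2 cells (1% dialyzed FBS); luminescence recorded 30 min after ONE-Glo addition at room temperature.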

A short description of assay [17]: qHTS assay for small molecule antagonists of the retinoid-related orphan receptor gamma (ROR-gamma) signaling pathway - cell viability counter screen (AID 720652; active = well fitted curve in the direction sought with a large enough effect in the repeat runs; an effect the other way counts as inactive or inconclusive;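 note: series mostly up to about 92 µM; compound exposure lasted 16 hr before ATP read; % is set by controls: 0 for no effect and ±100 for the full control effect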). In outline: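 Luminescence from CellTiter-Glo after 30 min at room temperature reported cellular ATP as the cytotoxicity measure. Cells were the CHO reporter line with doxycycline-induced ROR-gamma expression, exposed to compound for 16 hr at 37 C.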

In assay [18] the target is Nuclear receptor subfamily 1 group I member 2 (Rattus norvegicus) (UniProt Q9R1A7). The assay can be described thus: qHTS assay for small molecule activators of the rat pregnane X receptor (rPXR) signaling pathway (AID 651751; call rule not given here; note: 0% is about no effect). Particulars: rPXR reporter cells, luciferase (One-Glo), 24 h.
Sequence of Nuclear receptor subfamily 1 group I member 2 (Rattus norvegicus) (Q9R1A7 whole entry, looked up): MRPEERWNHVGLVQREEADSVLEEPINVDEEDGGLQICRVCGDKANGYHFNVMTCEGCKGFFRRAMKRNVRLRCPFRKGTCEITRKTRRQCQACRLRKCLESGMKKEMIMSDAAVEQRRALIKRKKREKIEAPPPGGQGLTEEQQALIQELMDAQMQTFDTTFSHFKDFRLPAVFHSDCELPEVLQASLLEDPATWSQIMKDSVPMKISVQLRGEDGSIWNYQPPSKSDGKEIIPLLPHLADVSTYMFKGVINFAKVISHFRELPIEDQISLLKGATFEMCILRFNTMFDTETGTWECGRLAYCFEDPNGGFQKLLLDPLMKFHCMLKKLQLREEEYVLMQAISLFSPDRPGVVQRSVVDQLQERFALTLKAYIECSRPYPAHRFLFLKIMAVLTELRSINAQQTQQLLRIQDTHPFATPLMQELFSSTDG
The nature of assay [19]: qHTS assay for small molecule activators of the human pregnane X receptor (PXR) signaling pathway (AID 720659; call rule not given here; note: 0% is about no effect).
Assay [20] in a line: MultiTox-Fluor Cytotoxicity Assay - LYMP1-002 - Dead Cells (AID 960). Note: nearly all actives have a fitted effect of over 60% in size. In outline: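 LYMP1-002 cells 2500/well; 5 hr 37 C pre-incubation; compound 16 hr 37 C; MultiTox-Fluor reagent 60 min RT; dead-cell fluor Ex/Em 485/520. Norm. to DMSO (0%) vs 15 uM tetraoctylammonium bromide (100%); Hill AC50.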

Molecules are shown by their SMILES. Where “and” joins values, the source holds several entries; their conditions need not be identical. Equal entries are not always repeated. Inconclusive results are not listed. A structure can be active in one record and inactive in another. Calls of active or inactive are those of the source. Unless noted, calls come from the whole dose curve; as a rule, active = well fitted curve in the direction sought with a large enough effect; inconclusive = small, poorly fitted or top-dose-only effect, or another doubt; inactive = no such curve, though single readings can be large; an effect the other way counts as inactive or inconclusive.

Sequence of Cytochrome P450 3A4 (Homo sapiens) (P08684 whole entry, looked up): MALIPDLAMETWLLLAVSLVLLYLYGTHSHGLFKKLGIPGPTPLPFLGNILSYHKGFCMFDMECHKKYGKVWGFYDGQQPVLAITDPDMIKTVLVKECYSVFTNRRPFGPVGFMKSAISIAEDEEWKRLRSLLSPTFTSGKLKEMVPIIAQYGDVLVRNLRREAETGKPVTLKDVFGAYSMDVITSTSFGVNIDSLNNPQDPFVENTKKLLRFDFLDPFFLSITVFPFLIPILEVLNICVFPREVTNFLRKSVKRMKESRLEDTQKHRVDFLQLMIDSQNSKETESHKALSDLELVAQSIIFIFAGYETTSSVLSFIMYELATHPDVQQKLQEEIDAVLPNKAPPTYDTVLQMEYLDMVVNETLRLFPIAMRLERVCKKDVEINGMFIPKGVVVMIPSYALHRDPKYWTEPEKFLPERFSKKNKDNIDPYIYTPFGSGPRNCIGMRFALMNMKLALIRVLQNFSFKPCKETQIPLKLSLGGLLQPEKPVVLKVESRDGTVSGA
Sequence of Peroxisome proliferator-activated receptor gamma (Homo sapiens) (P37231 whole entry, looked up): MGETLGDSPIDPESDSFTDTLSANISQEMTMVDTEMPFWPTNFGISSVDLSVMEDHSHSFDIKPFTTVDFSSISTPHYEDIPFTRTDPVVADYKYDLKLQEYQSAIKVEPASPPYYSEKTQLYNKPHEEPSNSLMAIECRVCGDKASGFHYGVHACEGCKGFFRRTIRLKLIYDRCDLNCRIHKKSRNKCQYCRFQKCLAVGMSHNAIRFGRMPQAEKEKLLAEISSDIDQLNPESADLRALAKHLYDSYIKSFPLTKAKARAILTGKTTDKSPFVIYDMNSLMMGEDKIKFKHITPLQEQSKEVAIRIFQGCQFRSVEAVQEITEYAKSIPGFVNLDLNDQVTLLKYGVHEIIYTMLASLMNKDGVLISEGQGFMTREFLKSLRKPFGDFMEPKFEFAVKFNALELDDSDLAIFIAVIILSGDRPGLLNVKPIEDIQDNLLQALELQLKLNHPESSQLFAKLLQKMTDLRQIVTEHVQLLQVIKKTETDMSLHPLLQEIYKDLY

On to `CCO`, for which the Potency entry in [1], in assay [2], in assay [3], in [4], in assay [10] and in assay [12] was “inactive” throughout. For the same molecule, the Potency entry in assay [13], in assay [16] and in [17] was “inactive” throughout. Moreover, the outcome in assay [5], in assay [7], in [8], in assay [14] and in assay [19] was inactive. Moreover, the max response is 1.82% in [6] and 0.289% (inactive) in assay [18]. Also, the activity change % (negative = inhibition) in [9] is -1.42% (inactive). Moreover, the activation is -1.86% (inactive) in assay [11] and -1.26% (inactive) in [15].
With `Cc1ccc(N)c([N+](=O)[O-])c1`, the Potency entry in [1], in [20], in assay [3], in assay [4], in [10] and in assay [12] was “inactive” each time. Besides, the Potency entry in [13], in assay [16] and in [17] was “inactive” in each case. The call in [5], in assay [7], in [8] and in assay [14] was inactive. For the same molecule, the max response is -17.4% and -9.33% in assay [6]; -2.15% (inactive) and -2.21% (inactive) in [18]. Moreover, in assay [9], the activity change % (negative = inhibition) is -3.23% (inactive). The activation in assay [15] was 2.83% (inactive) and 1.74% (inactive).
In the case of `COc1ccc2nc(N)sc2c1`, the Potency result in assay [2], in assay [20], in assay [3], in [4], in assay [10] and in assay [12] was “inactive” throughout. The Potency result in [13] and in [17] was “inactive” each time. Also, the outcome in [5], in assay [7] and in assay [8] was inactive. The max response in assay [6] was -6.78% and -2.22%. Moreover, in assay [9], the activity change % (negative = inhibition) is -0.575% (inactive) and 14.1% (inactive).
Take `CC1=CC(C)(C)Nc2ccccc21`: in assay [1], the Potency is 10 µM (active) and inactive. In addition, the Potency entry in assay [2], in [20], in [3], in assay [4], in assay [10] and in assay [12] was “inactive” each time. In addition, the Potency result in assay [13], in assay [16] and in [17] was “inactive” each time. Besides, the molecule was classed as inactive in assay [5], in [7], in assay [8] and in assay [14]. In addition, in assay [6], the max response is -19.9% and -2.04%. Moreover, the activity change % (negative = inhibition) in [9] was -25% (inactive). The activation in assay [11] was -2.38% (inactive) and -0.537% (inactive); in [15], 1.47% (inactive) and 1.06% (inactive).
Regarding `CN(C)CCCCCCN(C)C`, the Potency result in [1], in [2], in assay [20], in assay [3], in assay [4] and in assay [12] was “inactive” in each case. Also, the Potency entry in assay [13], in assay [16] and in [17] was “inactive” in each case. For the same molecule, the molecule was called inactive in [5], in assay [7], in [8] and in assay [14]. Besides, the max response in [6] was -13.8%. Also, the activity change % (negative = inhibition) in [9] is 5.32% (inactive). The activation in [11] is -2.74% (inactive); in assay [15], 1.69% (inactive).
`c1ccc2c(c1)[nH]c1ccccc12`: the Potency entry in [1], in assay [2], in [20], in assay [3], in assay [4] and in assay [10] was “inactive” throughout. In addition, the Potency entry in assay [13] and in assay [17] was “inactive” each time. For the same molecule, the molecule was called inactive in [5], in [7], in assay [8], in [14] and in assay [19]. Further, the max response in assay [6] is 2.28% and -6.27%; in assay [18], -0.192% (inactive) and 1.32% (inactive). The activity change % (negative = inhibition) in [9] is 1.02% (inactive) and -10.3% (inactive). Further, the activation in [11] was 0.0697% (inactive) and -3.97% (inactive); in assay [15] it was 0.0505% (inactive) and 2.39% (inactive).
As for `S=C1NC=NC2N=CNC12` (stereo not given), the Potency result in assay [1], in [2], in assay [20], in assay [10], in assay [12] and in [13] was “inactive” throughout. Moreover, the Potency result in assay [16] was “inactive”. Further, the molecule was called inactive in [8] and in assay [19]. Further, the Potency in assay [11] is 10 µM (active). In addition, in [15], the activation is -2.14% (inactive). Further, the max response in assay [18] was -8.03% (inactive).
On to `CC(C)=CCCC(C)CCO` (stereo not given), for which the Potency result in assay [1], in [2], in assay [20], in assay [3], in [4] and in assay [10] was “inactive” in each case. For the same molecule, the Potency entry in assay [12], in assay [13], in [16] and in [17] was “inactive” each time. Also, the molecule was classed as inactive in assay [5], in assay [7], in [8], in [14] and in assay [19]. Besides, the max response is -10.2% and -2.4% in assay [6]; -5.01% (inactive) and 0.846% (inactive) in assay [18]. Further, the activity change % (negative = inhibition) in [9] is -8.9% (inactive) and -1.71% (inactive). Moreover, the activation in assay [11] was 0.545% (inactive) and -1.78% (inactive); in [15] it was -0.0827% (inactive) and -0.667% (inactive).
Turning to `CCCCCCCCCCCCCCC1CO1` (stereo not given), the Potency entry in assay [1], in assay [2], in assay [3], in assay [4], in [10] and in assay [16] was “inactive” each time. In addition, the Potency result in assay [17] is “inactive”. Moreover, the result in [5], in assay [7], in assay [8], in assay [14] and in assay [19] was inactive. Besides, the max response in assay [6] is -14.5% and -12.1%; in assay [18], -5.5% (inactive) and 2.15% (inactive). Further, the activity change % (negative = inhibition) in assay [9] is 8.79% (inactive). Further, the activation in [11] is 0.526% (inactive) and -2.5% (inactive); in assay [15], 0.108% (inactive) and 0.658% (inactive).
Consider `CCCCOCCO`, for which the Potency entry in assay [1], in assay [2], in [20], in assay [3], in [4] and in assay [10] was “inactive” throughout. In addition, the Potency entry in [12], in assay [13], in [16] and in assay [17] was “inactive” each time. Moreover, the call in [5], in [7], in assay [8], in [14] and in [19] was inactive. Besides, the max response in assay [6] is -6.03% and -11.6% and -17.6%. For the same molecule, in [9], the activity change % (negative = inhibition) was -4.64% (inactive) and -15.2% (inactive). Also, the activation in [11] is -0.263% (inactive) and -0.796% (inactive) and -1.77% (inactive); in assay [15] it was -1.94% (inactive) and 0.578% (inactive) and 2.45% (inactive).
